Screening data: PubChem, ICCB-Longwood Screening Facility, Harvard Medical School
Sa helicase inh: blocks Staphylococcus aureus DNA helicase. purified S. aureus helicase, fluorescence unwinding assay. inhibition, % (no concentration beside the values). 120,000 tested, 0.05% active. AID 485395; in the data active means inhibition above about 25%, passing the limit was not always enough
Sa growth 42C: S. aureus growth inhibition; relative growth, % (test concentration not listed); 170,000 tested, 0.53% active; S. aureus RN4220 growth, OD600, 20 h, 42 °C; stronger effect = lower value;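 active means relative growth at most 50% at the other temperature and 20+ points below 30 °C, or under 10% at both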
Each line names hits and unclear results; the compound was inactive in the other large screens. This is a sample that favours compounds with a hit; in the whole collection about 0.52% have one here.

Cc1nc2c(C(=O)NCc3ccccc3Cl)c[nH]n2c(=O)c1Cc1cccc(Cl)c1	Sa growth 42C 0.6 (no result: Sa helicase inh)
Cc1ccc(NC(=O)Cc2nc(CN3CCCC3c3cccs3)cs2)cc1 (centres undefined)	none
Cc1ccc(-c2c(CN3CCN(c4cccc(C)c4C)CC3)csc2C)cc1	none (no result: Sa helicase inh)
Cc1ccc(-c2nnc(NC(=O)c3ccc(S(=O)(=O)N4CCCC4)cc3)o2)c(C)c1	Sa growth 42C 1.6
Cc1ccc(C)n1-c1ccc(OC(F)F)cc1	none
O=S(=O)(Nc1ccccc1N1CCOCC1)c1cc(Cl)sc1Cl	none (no result: Sa helicase inh)
CNc1ccc2cccc(O)c2n1	Sa growth 42C 0.4
CC(C)(C)C1CCc2nc(NC(=O)c3ccc([N+](=O)[O-])cc3)sc2C1 (centres undefined)	none (no result: Sa helicase inh)
O=C(Oc1cccc2cccnc12)c1cccc(F)c1	Sa growth 42C 1.6
Cc1cc(C)c(NC(=O)c2cn3c4c(c(N5CCN(C)CC5)c(F)cc4c2=O)OCC3C)c(C)c1 (centres undefined)	none
CN1C(=O)CC(C(=O)Nc2ccc(C(=O)O)cc2)SC1=Nc1ccc(Cl)cc1 (centres undefined)	none (no result: Sa helicase inh)
Cc1nnc(SCC(=O)N(CC(C)C)C2CCS(=O)(=O)C2)s1 (centres undefined)	Sa helicase inh 26
CCN(CC)c1ccc2c(C)c(CO)c(=O)oc2c1	none
O=C(O)C(=O)/C=C(\O)c1ccccc1	none (no result: Sa helicase inh)
C=CC1=C(C(=O)O)N2C(=O)[C@@H](NC(=O)C(=NOCC(=O)O)c3csc(N)n3)[C@H]2SC1	Sa growth 42C -0.2 (no result: Sa helicase inh)
Cc1cccc(NC(=S)NC2CCCC2)c1	none
O=C(O)C1CCCCN1S(=O)(=O)c1ccccc1Cl (centres undefined)	none
CC(C(=O)O)c1nn(C)c(=O)c2ccccc12 (centres undefined)	none
CC(C)(C)c1ccc(Cn2c(=N)n(CC(O)c3ccco3)c3ccccc32)cc1 (centres undefined)	none
O=C(Cc1ccc(-c2ccccc2)cc1)NCc1ccco1	none
COc1ccc(Br)cc1S(=O)(=O)n1ccnc1	none (no result: Sa growth 42C)
CCCn1cnc2cc(NCc3ccc(Br)cc3)ccc21	Sa growth 42C 0.3
O=C(Nc1cc(Cl)cc(Cl)c1)C1CC1	none (no result: Sa helicase inh)
O=C(COC(=O)[C@@H]1CCCN1S(=O)(=O)c1ccc(Cl)cc1)NCc1ccc2c(c1)OCO2	none
Cc1cc(S(=O)(=O)NC(C)C)ccc1OCC(=O)NC1CC1	none
CNC(=O)Nc1cc(C(F)(F)F)cc(C(F)(F)F)c1	none (no result: Sa helicase inh)
CC[n+]1c(/C=C/N(C)c2ccccc2)sc2ccc(OC)cc21	Sa growth 42C -0.6
O=C(Nc1nnc(C2CC2)o1)c1ccc(S(=O)(=O)N2CCCCC2)cc1	none
COc1ccc(-n2nnnc2SCSc2nnnn2-c2ccc(OC)cc2)cc1	none
O[N+]1=CC=CCC1=S.On1ccccc1=S.[Zn]	Sa growth 42C -0.3 (no result: Sa helicase inh)
O=C(O)C1CC(=O)N(CCC23CC4CC(CC(C4)C2)C3)C(=Nc2ccc(Cl)cc2)S1 (centres undefined)	Sa growth 42C -0.5
Cc1ccc2cc(CN(C)C3CCS(=O)(=O)C3)c(Cl)nc2c1C (centres undefined)	none
C=C(C)CC(N)(CC(=C)C)c1ccncc1	none
O=C1N=c2ccccc2=C1N=Nc1c(O)[nH]c2ccccc12	none
O=C1C2C=CC=CC2=NC(=S)[N+]1=Nc1c(O)[nH]c2ccccc12 (centres undefined)	Sa growth 42C 1.4
Cc1nc2c(C(=O)NCCC(C)C)c[nH]n2c(=O)c1Cl	none
Cc1cc(OCC(=O)c2cc(C)n(-c3nccs3)c2C)ccc1Cl	none
CCOC(=O)c1ccc(Nc2nc3nonc3nc2NCc2ccco2)cc1	none
CC1CC(C)CN(Cc2cn3c(-c4ccc(Br)cc4)nnc3s2)C1 (centres undefined)	none
O=C(Nc1ccc(F)cc1)C1(c2ccccc2)CCOCC1	none
O=S(=O)(NC1CCCc2ccccc21)c1ccc2c(c1)OCCO2 (centres undefined)	none
CC(C)(C)C(=O)/C(C#N)=C/c1ccc(C#N)cc1	none
O=S(=O)(Nc1ccc2oc3c(c2c1)CCCC3)c1ccc(F)cc1	Sa growth 42C 39
Cc1ccc2cccc(OC(=O)c3ccccc3F)c2n1	none (no result: Sa growth 42C)
COc1ccc(-c2noc(NCC3CCCO3)n2)cc1 (centres undefined)	none
CCn1cc(C(=O)O)c(=O)c2cc(F)c(N3CCN(C(C)=O)CC3)cc21	none
C=CC1=C(C(=O)O)N2C(=O)[C@@H](NC(=O)/C(=N\O)c3csc(N)n3)[C@H]2SC1 (stereo in doubt)	Sa growth 42C -0.4 (no result: Sa helicase inh)
CCC(c1nnc(SCC(=O)NCC(C)C)o1)N(C)C (centres undefined)	none
O=C1C(Cc2c[nH]c3ccccc23)NC(=S)N1c1ccccc1Cl (centres undefined)	none
CCOc1ccc2nc(NCCNC(=O)Nc3ccc(SC)cc3)c(C#N)cc2c1	none
O=C1CC(c2nc3ccccc3[nH]2)CN1c1cccc2ccccc12 (centres undefined)	none
CCC[C@@H]1C[C@@H](C(=O)N[C@@H](C2O[C@H](SC)[C@H](O)[C@@H](O)[C@H]2O)[C@H](C)Cl)N(C)C1 (some centres undefined)	Sa growth 42C -1.1 (no result: Sa helicase inh)
CCS(=O)(=O)c1ncc(Cl)c(C(=O)Nc2ccc(Cl)cc2)n1	Sa growth 42C 1.8
Cc1nc2c(C(=O)NCc3ccccc3)cnn2c(C)c1Cc1ccc(F)cc1	none (no result: Sa helicase inh)
O=c1[nH]c(=O)n(C2C[C@@H](O)[C@@H](CO)O2)cc1F (some centres undefined)	Sa growth 42C -0.7 (no result: Sa helicase inh)
CCCn1c(N2CCN(C(=O)Nc3ccc(OC)cc3)CC2)nc2ccccc21	none
Nc1nc(-c2ccc3c(c2)CCCC3)cs1	none
CO[C@@]12[C@@H]3NC3CN1C1=C(C(=O)C(N)=C(C)C1=O)[C@@H]2COC(N)=O (some centres undefined)	Sa growth 42C 0.2 (no result: Sa helicase inh)
